Structures are written as SMILES. Several values for one entry are separate records, joined by “and”; a condition that tells them apart may be missing. Equal values may be shown once. The panel holds about 83,000 compounds, 20% with a hit somewhere; the sample as a whole holds those more often.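 Assay: single dose, 48 h. Readout: percent growth (0 = no net growth; negative = cell death). Active: <10.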 A number with no mark means an inactive call. Activity calls are given as the source filed them.

This assay deals with MDA-MB-468 breast. The assay is described as follows: NCI-60 one-dose screen, 48 h (100 = growth as untreated, 0 = no growth, -100 = all killed). The note with it: 10 µM unless noted.
As for `Cc1ccc(Sc2oc(-c3ccc(C)cc3)nc2[P+](c2ccccc2)(c2ccccc2)c2ccccc2)cc1`, the growth is -36.5% (active).

With `O=[N+]([O-])c1ccc(Oc2cccnc2)c([N+](=O)[O-])c1`, the growth was 21.6%.

Turning to `O=C1c2ccccc2OC=C(c2ccccc2)N1CCCCNc1ccc(S(=O)(=O)Nc2ncccn2)cc1`, the growth was 103%.

`CCOC(=O)C(O)C(O)(c1ccccc1)c1ccccc1` (stereo not given): the growth is 115%.

Regarding `Clc1ccc(Nc2nc(Nc3ccccc3)nc(Nc3ccc(-c4cc(-c5ccc(Cl)cc5)on4)cc3)n2)cc1`, the growth was 93.4%.

Consider `COc1cc(/C=C/c2cc(/C=C/c3ccc(O)c(OC)c3)n(-c3c(C)cccc3C)c(=O)n2)ccc1O`, for which the growth is -16.4% (active).

Take `CC(=O)c1ccc(Nc2nc(SCC(C)C)nc(-c3ccccc3)c2C#N)cc1`: the growth is 73.7%.

Take `C=C(C)[C@@H]1CC[C@]2(C(=O)N3CCN(C)CC3)CC[C@]3(C)[C@H](CC[C@@H]4[C@@]5(C)CC(=C/c6ccncc6)/C(=N/O)C(C)(C)[C@@H]5CC[C@]43C)[C@@H]12`: the growth was 62.2%.

For `COc1cc(-c2nc3nc4sc(C)c(C)c4c(=O)n3[nH]2)cc(OC)c1OC`, the growth is 75.5%.

Regarding `NC(N)=NCCCCCNc1noc(Cc2c[nH]c3cc(Br)ccc23)n1`, the growth is 1.76% (active).

As to `C[N+]1(CCCCC[N+]2(C)CCCC2)CCCC1`, the growth was 117%.

For `CCN(CC)Cc1cc2[nH]c3c4ccc(Cl)cc4ncc3c2cc1OC`, the growth is -12.8% (active) and -25.8% (active).

Take `CC1CCC(C(C)C)C(NNC(N)=O)C1` (stereo not given): the growth was 94.9%.

Take `C=C1C(=O)O[C@H]2[C@H]1CC/C(COC(=O)NC1CCC(O)CC1)=C\CC[C@@]1(C)O[C@@H]21` (stereo not given in full): the growth was 37% and 31.7%.

Regarding `COc1cc2cc(C(=O)Nc3ccccc3)c(N)nc2cc1OC`, the growth was -81.5% (active).

On to `O=S(=O)(NCCNc1nccc(-c2c(-c3ccc(F)c(O)c3)nc3sccn23)n1)c1ccc(O)cc1`, for which the growth was 31.4%.

Regarding `Cc1ccc(-c2csc(NC(=O)CN3CCN(c4cc5c(cc4F)c(=O)c(C(=O)O)cn5C4CC4)CC3)n2)cc1`, the growth was 3.21% (active).

`CN(C)c1ccc(N=Nc2cccc3ccccc23)cc1`: the growth was -26.6% (active).

For the compound `CC(C)(N)COS(=O)(=O)O`, the growth was 107%.

For `COc1cc2cc(Oc3ccc(NC(=O)c4ccccc4)cc3)c(C)nc2cc1OC`, the growth was 98.4%.

Turning to `CC[C@]12C=CCN3CC[C@@]4(c5ccc(OC)cc5N(C)[C@H]4[C@@](O)(C(=O)OC)[C@@H]1OC(=O)CCC(=O)N[C@@H](Cc1c[nH]c4ccccc14)C(=O)OC)[C@@H]32`, the growth was -20.8% (active).

With `Cc1cc(N[C@@H]2CCC[C@H](Nc3ccnc4cc(Cl)ccc34)C2)nc(N2CCCCCC2)n1`, the growth was -65.8% (active).

Consider `COc1cc2c(cc1O)C(=O)CCCC2`, for which the growth is 87.3%.

Regarding `CNC(=O)c1cccnc1`, the growth is 106%.

For the compound `COc1ccc(/C=C/C(=O)Nc2ccc(-c3nc4ccc(F)cc4s3)cc2)cc1`, the growth is -12.9% (active).

Turning to `Cc1ccccc1NC(=O)Nc1nc2ccc([N+](=O)[O-])cc2s1`, the growth was -3.68% (active).

As for `C[n+]1ccc(CCc2c[nH]c3ccccc23)cc1`, the growth is 14.4%.

Take `CCCCCc1ccc(C)cc1OC(=O)CCl`: the growth was 110%.

Take `CCn1c(CN2CCN(Cc3ccccc3)CC2)nc2cc(NC(=O)c3cccs3)ccc21`: the growth is -86.6% (active).

On to `COC(c1ccccc1)(c1ccccc1)c1ccccc1`, for which the growth is 113%.

With `CCOC(=O)C/C(C)=N\NC(=O)c1ccncc1`, the growth is 110%.

For the compound `COc1ccc(/C=C/C(=O)c2ccc(Nc3ncnc4ccccc34)cc2)cc1OC`, the growth is 60.7%.

As for `CS(=O)(=O)c1ccc(/C=C\C(=O)O)cc1`, the growth is 93.6%.

On to `COc1cc(/C=N/Nc2ncc(-c3cc4cc5c(cc4o3)OCO5)s2)cc(OC)c1OC`, for which the growth is 25.2%.

In the case of `C#C[C@]1(O)CC[C@H]2[C@@H]3CC=C4c5sc(-c6ccc(F)cn6)nc5CC[C@]4(C)[C@H]3CC[C@@]21C`, the growth is 43.4%.

Take `COc1ccc(C2C(C#N)=C(N)Oc3c2sc2c(Br)cccc32)cc1` (stereo not given): the growth is 3.82% (active).

For `O=C(/C=C/c1ccccc1Br)c1cccc(OCCCCOc2cccc(C(=O)/C=C/c3ccccc3Br)c2)c1`, the growth is 95.4%.

Take `CCOC(=O)c1nn(C2CCCCO2)c2ccc(NC(=O)CN3CCOCC3)cc12` (stereo not given): the growth is 107%.

Regarding `CC(C)(C)OC(=O)NCCc1ccc(N)cc1`, the growth is 94.3%.

As for `CCOc1ccc2c(c1)/C(=C\C=C\C1CC(C)C3CC(OCC)CCC3N1CC)CC(C)N2CC` (stereo not given), the growth is -37.3% (active).

The record behind these values is PubChem BioAssay (NCI).
